Assay outcomes (PubChem)
DENV2 CPE: protects cells from dengue virus 2 cytopathic effect; CPE inhibition, % at 9.99 µM; AID 651640; DENV2-infected cells, cytopathic effect rescue, plate reader; 1.7% of 350,000 active; in the data active = CPE inhibition above about 20%, passing the limit was not always enough; inconclusive = no clear call, values can overlap the other calls; tested in BHK-21 cells;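 note: 0% = median of neutral control wells and 100% = median of positive control wells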
PDI turbidity: inhibitors of human protein disulfide isomerase; P07237; PDI insulin aggregation turbidity, A650, 90 min; inhibition, % at 10 µM; 0.052% of 350,000 active; AID 588391;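 active = mean inhibition across replicates of 30% or more, whatever share of single replicates reach that level; inconclusive = mean inhibition below 30% while every single replicate reaches 30%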
Rtt109 Vps75: blocks Candida albicans Rtt109/Vps75 acetyltransferase activity | Q5AAJ8 | purified Rtt109/Vps75, ThioGlo CoA-SH fluorescence, 4 h | inhibition, % at 34.9 µM | 0.16% of 330,000 active;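 active = inhibition of at least 50% in every replicate; inconclusive = best replicate reaches 50% inhibition but some replicates fall short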
SIRT5 block: sirtuin-5 (human) deacylase inhibition; Q9NXA8; Purified SirT5, succinyl-peptide AMC, trypsin-coupled fluorescence; inhibition, % at 15 µM; 1.1% of 330,000 active; AID 652115; in the data active = inhibition above about 15%; inconclusive = no clear call, values can overlap the other calls
ERp5 block: blocks human ERp5 reductase activity on insulin | Q15084 | ERp5 insulin aggregation, absorbance 650 nm, 90 min | inhibition, % at 9.99 µM | 0.05% of 350,000 active;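 active = mean replicate inhibition above about 25%, with every replicate also reaching it, limit read from the data, passing the limit was not always enough; inconclusive = only one of those two criteria met; inactive = neither criterion met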
Target sequence (Q15084 whole entry, looked up): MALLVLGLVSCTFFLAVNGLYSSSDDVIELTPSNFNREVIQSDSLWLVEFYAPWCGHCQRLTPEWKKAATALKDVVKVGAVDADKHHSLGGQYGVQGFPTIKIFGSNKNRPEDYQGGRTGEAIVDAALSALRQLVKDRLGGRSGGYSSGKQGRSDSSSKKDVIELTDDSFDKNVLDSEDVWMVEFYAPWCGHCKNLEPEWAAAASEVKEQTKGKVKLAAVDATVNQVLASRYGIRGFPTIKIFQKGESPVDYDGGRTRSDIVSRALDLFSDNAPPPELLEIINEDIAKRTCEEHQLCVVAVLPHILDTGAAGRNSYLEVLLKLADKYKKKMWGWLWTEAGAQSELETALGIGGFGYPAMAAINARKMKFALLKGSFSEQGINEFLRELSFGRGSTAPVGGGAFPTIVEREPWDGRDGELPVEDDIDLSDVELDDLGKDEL
Active calls of the source: *; u = inconclusive; x = no result given; ! = not confirmed by another sample. An excerpt weighted towards active compounds, which were near 2.3% of everything screened.

SMILES | DENV2 CPE | PDI turbidity | Rtt109 Vps75 | SIRT5 block | ERp5 block
COC(=O)C1=C(C(=O)OC)C(c2ccccc2O)c2sc(=O)[nH]c2S1 (configuration not stated) | 6.9 | -5.8 | 11.1 | 16.2* | 6.8
C[C@@H]1CN([C@H](C)CO)C(=O)c2cc(NC(=O)Nc3ccc(C(F)(F)F)cc3)ccc2O[C@H]1CN(C)Cc1ccc(C(=O)Nc2ccccc2N)cc1 | 22.4* | x | x | 8.1 | -0.7
C[C@H]1CN([C@@H](C)CO)S(=O)(=O)c2ccc(C#CC3CC3)cc2O[C@@H]1CN(C)Cc1ccccc1F | -9.6 | x | x | 17.4* | 1.6
CCCNC(=O)N1CC2(CN(S(=O)(=O)c3ccccc3)C2)c2c(n(C)c3cc(OC)ccc23)[C@@H]1CO | 2.2 | x | x | 0.3 | 3.7
CCOC(=O)c1c(CNCCN(CC)CC)n(C)c2cc(Br)c(OC)cc12 | x | -0.3 | 65.4* | x | x
C[C@@H]1CN([C@@H](C)CO)C(=O)c2cc(NS(=O)(=O)c3cn(C)cn3)ccc2O[C@@H]1CN(C)S(=O)(=O)c1cccs1 | 0.9 | x | x | -1.6 | -4.5
Cc1cccc(S(=O)(=O)N[C@@H]2CC[C@@H](CCNC(=O)Nc3cc(F)ccc3F)O[C@@H]2CO)c1 | 39.1* | x | x | -4.8 | -2.3
CC(C)C#Cc1ccc2c(c1)O[C@@H](CN(C)Cc1ccccn1)[C@@H](C)CN([C@H](C)CO)S2(=O)=O | -8.5 | x | x | 3.6 | 5.5
N#Cc1ccc(C(=O)Nc2cc(C3CC3)nn2-c2ccccc2)cc1 | 22.1* | -1.8 | 0.2 | -4.1 | 0.5
CCNC(=O)[C@@H]1[C@@H](CO)[C@@H]2Cn3c(ccc(/C=C/c4ccccc4)c3=O)[C@H]1N2 | -13.4 | x | x | -84.1 | 5.1
O=C(C[C@@H]1CC[C@@H]2[C@H](COC[C@@H](O)CN2Cc2nccs2)O1)NCc1ccc(Oc2ccccc2)cc1 | -0.2 | x | x | 9.7 | -3.2
CCOc1ccc(S(=O)(=O)NN2Cc3ccccc3C2=N)cc1 | 0.0 | 0.1 | -2.1 | 17.5* | 7.4
CN1C[C@H]2[C@@H](c3ccccc31)[C@H](CO)N2C(=O)c1ccccn1 | 28.0* | x | x | -2.2 | -1.1
COc1ccc(CN(CCC(c2ccccc2)C2CCOC(C)(C)C2)C(C)=O)cc1 (configuration not stated) | 102.1* | 8.3 | 30.8 | 0.1 | -0.4
CCCN1C[C@@H](C)[C@H](OC)CN(C)C(=O)c2cc(NC(=O)c3ccccc3F)ccc2OC[C@H]1C | -0.6 | x | x | 14.3 | -2.4
C[C@@H]1CCCCO[C@@H](CN(C)C(=O)Nc2ccc3c(c2)OCO3)[C@H](C)CN([C@H](C)CO)C(=O)c2cc(NC(=O)NC3CCCCC3)ccc2O1 | -3.7 | x | x | x | x
C[C@H]1CCCCO[C@H](CN(C)C(=O)Nc2ccc(C(F)(F)F)cc2)[C@@H](C)CN([C@@H](C)CO)C(=O)c2cc(NC(=O)C3CCCCC3)ccc2O1 | 87.5* | x | x | 2.9 | -1.5
Cc1noc(C)c1NC(=O)Nc1ccc2c(c1)C(=O)N([C@@H](C)CO)C[C@@H](C)[C@H](CN(C)C(=O)NC1CCCCC1)OCCCC[C@H](C)O2 | 10.7 | x | x | -4.5 | 3.8
C[C@H](CO)N1C[C@H](C)[C@H](CN(C)Cc2ccc(-c3ccccc3)cc2)Oc2ccc(NC(=O)Nc3ccc4c(c3)OCO4)cc2C1=O | 24.3* | x | x | 0.4 | -2.7
O=[N+]([O-])c1ccc(OCCCCN2CCCCC2)cc1 | x | 1.7 | 2.4 | x | x
COc1cccc(NC(=O)CN(C)C(=O)CSc2nc3ccccc3s2)c1 | x | 1.0 | x | 4.2 | 2.8
O=C(Nc1ccc2oc(=O)ccc2c1)c1ccc(-c2cccc([N+](=O)[O-])c2)o1 | 27.1* | -2.3 | x | -3.3 | 16.5
O=C(NCC[C@@H]1CC[C@@H](NS(=O)(=O)c2cccc(F)c2)[C@@H](CO)O1)C1CCOCC1 | 6.3 | x | x | 38.0* | 1.1
CC(C)(NC(=O)c1ccccc1)c1nc2ccccc2s1 | 109.1* | 2.7 | -0.3 | x | 3.8
COC(C(=O)Nc1ccc(F)cc1F)c1ccccc1 (configuration not stated) | x | 22.2 | -6.3 | x | x
COc1ccc(Nc2nc(-c3sc(N)nc3C)cs2)cc1 | x | 1.6 | 24.9 | x | x
COc1ccc(NC(=S)N2CCC(C(=O)c3ccc(Cl)cc3)CC2)cc1 | 6.1 | 5.9 | -2.9 | -2.2 | -4.8
